The record followed here is PubChem BioAssay (NCI).

Test systems include DU-145 prostate; K-562 leukemia; MALME-3M melanoma; MDA-MB-231 breast; RXF 393 renal; SF-268 CNS; SF-295 CNS; SF-539 CNS; UACC-257 melanoma; M14 melanoma; HCT-15 colon; HT29 colon; SNB-75 CNS; SNB-19 CNS; U251 CNS; PC-3 prostate; SK-MEL-5 melanoma; UACC-62 melanoma; LOX IMVI melanoma; SK-MEL-28 melanoma.
Holding throughout (test): NCI-60 one-dose screen, 48 h (100 = growth as untreated, 0 = no growth, -100 = all killed)
What all share (conditions): 10 µM unless noted

Compounds without any hit were thinned out: in the full panel of roughly 83,000, 20% have a hit.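 Values shown are percent growth following 48 h exposure of cells in 96-well plates to a single concentration of compound; below 10 was considered active.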 Unmarked numbers belong to inactive results. The source made the active and inactive calls.

With `Oc1ccccc1/C=N/c1ccccn1`, the growth with DU-145 prostate is 129%; in the assay on K-562 leukemia it was 109%; with MALME-3M melanoma, 115%; in the assay on MDA-MB-231 breast it was 106%; in the assay with RXF 393 renal it was 107%; with SF-268 CNS, 110%. Further, the growth in the assay with SF-295 CNS was 121%; in the assay with SF-539 CNS, 100%; in the assay on UACC-257 melanoma, 91.4%; in the assay on M14 melanoma it was 100%; in the assay with HCT-15 colon, 104%; in the assay on HT29 colon it was 114%. The growth with SNB-75 CNS was 98%; in the assay on SNB-19 CNS, 88%; in the assay with U251 CNS, 99%; with PC-3 prostate it was 91.4%; in the assay on SK-MEL-5 melanoma it was 97%; in the assay on UACC-62 melanoma, 106%. Besides, the growth is 94.4% in the assay with LOX IMVI melanoma and 117% with SK-MEL-28 melanoma.
In the case of `c1ccc(-c2nc3sc(C(c4ccccc4)c4ccccc4)nn3c2-c2ccccc2)cc1`, the growth was 99.9% in the assay with DU-145 prostate; 106% in the assay with K-562 leukemia; 86.4% in the assay with MALME-3M melanoma; 97.8% with MDA-MB-231 breast; 109% in the assay on RXF 393 renal; 92.6% in the assay with SF-268 CNS. The growth in the assay on SF-295 CNS was 98.6%; with SF-539 CNS it was 98%; in the assay with UACC-257 melanoma, 92.2%; in the assay on M14 melanoma, 92%; in the assay with HCT-15 colon, 87.9%; in the assay on HT29 colon it was 94.9%. For the same compound, the growth with SNB-75 CNS was 85%; with SNB-19 CNS it was 109%; in the assay on U251 CNS it was 102%; in the assay with PC-3 prostate, 78.7%; in the assay on SK-MEL-5 melanoma, 109%; in the assay with UACC-62 melanoma it was 89%. In addition, the growth with LOX IMVI melanoma is 89.4%; in the assay with SK-MEL-28 melanoma it was 102%.
As for `Nc1ncnc2c1c(-c1ccc(Oc3ccccc3)cc1)nn2C[C@@H]1SSC[C@H]1O`, the growth was 33.4% in the assay on DU-145 prostate; 7.7% (active) with K-562 leukemia; 7.28% (active) in the assay with MALME-3M melanoma; 42.6% in the assay on MDA-MB-231 breast; -9.3% (active) in the assay on RXF 393 renal; 29.3% with SF-268 CNS. Further, the growth in the assay with SF-295 CNS was 24.2%; with SF-539 CNS, 15.3%; in the assay with UACC-257 melanoma, 36.8%; in the assay on M14 melanoma, -13.8% (active); in the assay on HCT-15 colon, 70.4%; in the assay on HT29 colon, 13.2%. In addition, the growth in the assay on SNB-75 CNS is 2.29% (active); in the assay on SNB-19 CNS, 40.6%; in the assay with U251 CNS, 26.5%; in the assay with PC-3 prostate it was 55.7%; in the assay on SK-MEL-5 melanoma, -59.6% (active); with UACC-62 melanoma it was -70.4% (active). The growth was 10.7% in the assay on LOX IMVI melanoma and 31.4% in the assay with SK-MEL-28 melanoma.
`COc1cc(CN(c2ccc(Cl)cc2)C2OC(=O)c3ccccc32)cc(OC)c1OC` (stereo not given): the growth in the assay on DU-145 prostate is 83.7%; in the assay with K-562 leukemia, 15.8%; in the assay with MALME-3M melanoma, 64.3%; with MDA-MB-231 breast it was 67.1%; with RXF 393 renal, 82.7%; with SF-268 CNS it was 67.8%. Also, the growth is 71.5% in the assay on SF-295 CNS; 60.2% with SF-539 CNS; 74.7% in the assay with UACC-257 melanoma; 34.8% with M14 melanoma; 38.2% in the assay on HCT-15 colon; 17.9% in the assay on HT29 colon. The growth in the assay on SNB-75 CNS was 68.6%; in the assay with SNB-19 CNS, 74.1%; in the assay with U251 CNS, 36%; in the assay on PC-3 prostate, 62.6%; in the assay with SK-MEL-5 melanoma it was 73%; in the assay on UACC-62 melanoma it was 45.6%. In addition, the growth with LOX IMVI melanoma is 44.9%; in the assay with SK-MEL-28 melanoma it was 67.3%.
For `COc1ccc(-c2nn(-c3ccc(NC(=O)Nc4ccc(Cl)c(C(F)(F)F)c4)cc3)cc2-c2ccncc2)cc1Cl`, the growth was 20.5% in the assay with DU-145 prostate; 10.3% in the assay with K-562 leukemia; 2.95% (active) with MALME-3M melanoma; -52.1% (active) in the assay with MDA-MB-231 breast; -68.3% (active) in the assay with RXF 393 renal; 19% in the assay with SF-268 CNS. In addition, the growth in the assay on SF-295 CNS was -25.9% (active); in the assay with SF-539 CNS, -1.2% (active); in the assay on UACC-257 melanoma, -5.92% (active); in the assay with M14 melanoma, -4.4% (active); in the assay on HCT-15 colon it was 4.89% (active); in the assay on HT29 colon it was 1.91% (active). The growth is 32.8% in the assay with SNB-75 CNS; 30.1% in the assay with SNB-19 CNS; -7.17% (active) in the assay on U251 CNS; 4.33% (active) in the assay on PC-3 prostate; -86.8% (active) in the assay with SK-MEL-5 melanoma; 0.79% (active) in the assay with UACC-62 melanoma. For the same compound, the growth in the assay with LOX IMVI melanoma is 2.18% (active); in the assay with SK-MEL-28 melanoma, 12.2%.
As for `FC(F)(F)c1cccc([Si](F)(c2cccc(C(F)(F)F)c2)c2cccc(C(F)(F)F)c2)c1`, the growth in the assay with DU-145 prostate is 94%; with K-562 leukemia, 62.2%; with MALME-3M melanoma, 106%; with MDA-MB-231 breast, 80.4%; in the assay with RXF 393 renal, 87.6%; with SF-268 CNS, 84%. Also, the growth in the assay on SF-295 CNS was 69.2%; in the assay on SF-539 CNS, 101%; in the assay with UACC-257 melanoma, 81.3%; in the assay with M14 melanoma it was 86.1%; with HCT-15 colon, 72.1%; in the assay on HT29 colon, 59.3%. For the same compound, the growth in the assay with SNB-75 CNS is 80.4%; in the assay with SNB-19 CNS, 77.7%; with U251 CNS it was 72.1%; with PC-3 prostate, 24.2%; with SK-MEL-5 melanoma, 84.2%; in the assay with UACC-62 melanoma, 68.4%. In addition, the growth is 72.9% in the assay on LOX IMVI melanoma and 85.8% in the assay with SK-MEL-28 melanoma.
Consider `CCCCOc1nc2ccc(Cl)cc2cc1/C=C/C(=O)/C=C/c1ccc(Cl)cc1`, for which the growth was 84.7% with DU-145 prostate; 57% with K-562 leukemia; 104% with MALME-3M melanoma; 86.5% in the assay with MDA-MB-231 breast; 41.6% in the assay on RXF 393 renal; 81% in the assay on SF-268 CNS. Further, the growth is 79.5% in the assay with SF-295 CNS; 100% in the assay on SF-539 CNS; 84% with UACC-257 melanoma; 18% in the assay on M14 melanoma; 81.9% in the assay on HCT-15 colon; 25.2% in the assay with HT29 colon. For the same compound, the growth in the assay on SNB-75 CNS is 86.4%; with SNB-19 CNS it was 93.9%; with U251 CNS it was 35.3%; in the assay on PC-3 prostate, 57.5%; with SK-MEL-5 melanoma, 49.4%; in the assay on UACC-62 melanoma, 67.5%. For the same compound, the growth is 24.1% with LOX IMVI melanoma and 81.9% in the assay with SK-MEL-28 melanoma.
For `COc1cc(C(=O)N2CCN(C(=O)c3cc(OC)c(OCc4ccccc4)cc3N)CC2)c(N)cc1OCc1ccccc1`, the growth in the assay on DU-145 prostate was 111%; in the assay on K-562 leukemia it was 7.24% (active); with MALME-3M melanoma, 91.1%; in the assay on MDA-MB-231 breast it was 94.7%; in the assay with RXF 393 renal, 98.6%; with SF-268 CNS it was 108%. Moreover, the growth in the assay on SF-295 CNS is 102%; with SF-539 CNS, 104%; in the assay on UACC-257 melanoma, 98.5%; in the assay on M14 melanoma, 111%; with HCT-15 colon, 130%; with HT29 colon, 116%. Moreover, the growth in the assay on SNB-75 CNS was 108%; in the assay with SNB-19 CNS, 108%; in the assay with U251 CNS, 115%; in the assay on PC-3 prostate, 106%; in the assay with SK-MEL-5 melanoma it was 71.4%; with UACC-62 melanoma it was 114%. Besides, the growth in the assay on LOX IMVI melanoma is 108%; in the assay on SK-MEL-28 melanoma it was 123%.
